These results are taken from PubChem BioAssay AID1745857 (National Center for Advancing Translational Sciences (NCATS), 2022).

Screen size: about 120,000 compounds; about 370 (0.31%) were called active. Roughly 4% stayed inconclusive and do not appear here. Calls follow the shape of the full dose curve. Only a selection was taken, and actives are over-represented in it overall.
% is scaled to controls: 0 for no effect and ±100 for the full control effect; potency is read from the fitted curve at half-maximal effect.

The assay is described as follows: Primary qHTS Assay for Foot and Mouth Disease Virus Antivirals against NCGC Sytravon and CBC Compound Libraries: Renilla Luciferase Signal. Also: nearly all actives have a fitted effect of over 55% in size. The following applies: FMDV replicon cells; series mostly up to 57.5 µM; activity change, negative = inhibition: at the top concentration. In general terms: Quantitative high-throughput screening tests each substance at several concentrations.
As to `CCCCCCCCCOc1ccc(C(=O)c2ccccc2)cc1`, the “activity change, negative = inhibition” value was 19.7% (inactive). Same read-out and setting: under `CCOC(=O)C1=C(CNCc2ccc(C)cc2)NC(=O)NC1c1ccc(Cl)cc1` (configuration not stated) stands -10.7% (inactive); under `Cc1nc(-c2ccc(F)cc2)sc1C(=O)N[C@H](C(=O)O)C(C)C`, 23.8% (inactive); under `CCOc1ccccc1NC(=O)N1CCC2(CC1)c1cccn1-c1ccc(C)cc1N2CC`, -9.05% (inactive). For the compound `Cn1nc(CC(=O)Nc2cccc(Cl)c2)c2ccccc2c1=O`, the Potency is 7.94 µM (active). With `Cc1nn(Cc2ccc(F)cc2)c(C)c1NC(=O)c1cc(CC(C)C)on1`, the Potency was 25.1 µM (active).

Regarding `COc1ccc(OC)c(CCNC(=O)CSCc2cnn(-c3ccccc3)c2-n2cccc2)c1`, the “activity change, negative = inhibition” value is -0.795% (inactive). With `COCCn1c(SCc2cc(C)ccc2OC)nnc1-c1ccccc1`, the “activity change, negative = inhibition” value is 51.2% (inactive). As to `Cc1cnc(NC(=O)CNC(=O)c2ccoc2)s1`, the “activity change, negative = inhibition” value is 0.571% (inactive). In the case of `CCOC(=O)c1c(S(=O)(=O)Nc2cc(Cl)c(OC)cc2OC)c(C)n(C)c1C`, the “activity change, negative = inhibition” value was 40.2% (inactive). On to `O=C(Cc1cnc(-c2ccccc2F)s1)Nc1nccs1`, for which the “activity change, negative = inhibition” value was -1.54% (inactive). `O=C(Nc1ccc2oc(-c3cccc(Br)c3)nc2c1)c1cccs1`: the “activity change, negative = inhibition” value was -3.52% (inactive). On the same count and under the same terms, under `COc1cc(CNC(=O)C(C)Oc2ccccc2)ccn1` (configuration not stated) stands -11.8% (inactive).

On to `O=C(OCc1cccnc1)c1nn(Cc2ccccc2)c(=O)c2ccccc12`, for which the “activity change, negative = inhibition” value is 74.7% (inactive). On the same count and under the same terms, under `CCCNC(=O)c1ccc(NC(=O)CCc2ccccc2)cc1` stands -4.2% (inactive). The same measure, in the same setting: under `CCCCS(=O)C1CCCCC1OC(=O)c1ccccc1` (configuration not stated) stands 34.2% (inactive). Regarding `COCCn1c(C)cc(C(=O)CSc2nnc(-c3ccccc3OC)n2-c2ccc(Cl)cc2)c1C`, the activity change, negative = inhibition is -11.3% [at 1.06 µM] (inactive). On the same count and under the same terms, under `COC(=O)C(N)Cc1ccc2ccccc2c1` (configuration not stated) stands -8.69% [at 1.06 µM] (inactive); under `CCOC(=O)c1ccc(Oc2coc3cc(OC)ccc3c2=O)cc1`, 2.18% (inactive); under `CC(CCN1CCC(C(O)(c2ccccc2)c2ccccc2)CC1)Oc1ccc([N+](=O)[O-])cc1Cl` (configuration not stated), 2.69% (inactive). The same measure, in the same setting: under `CCOC(=O)c1cnc(Nc2ccccc2)c2ccccc12` stands 5.33% (inactive); under `CCc1cc(C(=O)N2CCN(c3ccccc3OC)CC2)no1`, 4.97% (inactive); under `COc1ccccc1NC(=O)C(=O)NCC(c1cccnc1)N1CCN(c2ccccc2F)CC1` (configuration not stated), -20.7% (inactive). The same measure, in the same setting: for `COc1ccc(-n2nnc(-c3nsc(NC(=O)c4ccc(C)c(C)c4)n3)c2C)cc1Cl` the value was 20.9% (inactive); for `Cc1ccc(CC(=O)N(C)CC(=O)N(CC(C)C)c2c(N)n(CC(C)C)c(=O)[nH]c2=O)cc1C`, -10.9% (inactive). For `COC(=O)c1ccc(C(=O)NCc2ccccc2C)cc1`, the “activity change, negative = inhibition” value is 74% (inactive).

With `Cc1ccccc1Cn1nc(C)c(NC(=O)c2cc(-c3ccc(F)cc3)on2)c1C`, the “activity change, negative = inhibition” value was -8.22% (inactive).

With `Cc1c(-c2nsc(NC(=O)c3cccc(Cl)c3)n2)nnn1-c1ccccc1C(F)(F)F`, the Potency was 12.6 µM (active).

In the case of `CCC(Nc1ccc2oc(C)nc2c1)C(=O)Nc1ccc(F)cc1` (configuration not stated), the “activity change, negative = inhibition” value is 39.3% (inactive). As for `Cc1sc2nc(SCc3ccc(Cl)cc3)n(CCCN3CCOCC3)c(=O)c2c1C`, the “activity change, negative = inhibition” value was -13% (inactive). For the compound `Cc1sc2nc(CN3CCOCC3)nc(N(C)CC(=O)Nc3ccc(F)cc3)c2c1C`, the “activity change, negative = inhibition” value was -4.28% (inactive). On the same count and under the same terms, under `CN(C)C(CNC(=O)Cc1n[nH]c(=O)c2ccccc12)Cc1ccccc1` (configuration not stated) stands -7.02% (inactive).

In the case of `CC(C)(C)c1ccc2c(c1)OCCOCCOCCOc1ccc(C(C)(C)C)cc1OCCOCCOCCO2`, the Potency was 25.1 µM (active).

As for `Cc1cccc(NC(=O)CSc2ncnc3ccccc23)c1`, the “activity change, negative = inhibition” value was -11.7% (inactive).

Take `COc1ccc(-c2c(C)c3ccc(OS(C)(=O)=O)cc3oc2=O)cc1`: the Potency was 15.8 µM (active).

With `O=C(NCCOc1ccccc1F)c1n[nH]c(=O)c2ccccc12`, the “activity change, negative = inhibition” value is 5.56% (inactive). For the compound `CCCCNC(=O)c1cccc(N)c1`, the “activity change, negative = inhibition” value was 1.32% (inactive). Same read-out and setting: for `COc1ccc(Nc2nc3ccccc3nc2NS(=O)(=O)c2ccc(OC)cc2)cc1` the value was 284% (inactive); for `COc1cccc(CNC(=O)N2CCN(Cc3ccc(Br)s3)CC2)c1`, -16.2% (inactive).

In the case of `Cc1ccc2c(Cn3nnc(-c4ccc(F)cc4)n3)cc(=O)oc2c1`, the “activity change, negative = inhibition” value was -2.97% (inactive). Still for that read-out and setting: under `Cc1cc2nc(/N=C(\N)NC(=O)Cc3ccccc3)nc(C)c2cc1C` stands -1.81% (inactive); under `Cc1c(-c2ccccc2)oc2c(C(=O)OCC(=O)C(C)(C)C)cccc2c1=O`, 24.8% (inactive).

For the compound `CCN1C(=O)c2ccccc2S(=O)c2ccc(C(=O)NCc3ccc(F)cc3)cc21` (configuration not stated), the “activity change, negative = inhibition” value is -7.42% (inactive).

As for `COc1cc(C(=O)Oc2c(C)cccc2C)cc(Cl)c1OC(C)C`, the activity change, negative = inhibition is -5.15% [at 1.06 µM] (inactive).

Consider `Cc1ccc(C)c(N2CCN(C(=O)C3CCC(CNS(=O)(=O)c4cccs4)CC3)CC2)c1` (configuration not stated), for which the Potency is 31.6 µM (active). Regarding `CC1CCN(S(=O)(=O)c2ccc3oc(=O)ccc3c2)CC1`, the “activity change, negative = inhibition” value was 24.2% (inactive). On the same count and under the same terms, for `COC(=O)COc1ccc2c(C)c(CC(=O)OC)c(=O)oc2c1C` the value was -19.7% (inactive).

Consider `O=C(NCC1CC1)c1cc(-c2ccncc2)nc2ccccc12`, for which the “activity change, negative = inhibition” value was -3.62% (inactive). Still for that read-out and setting: for `Cc1ccnc(NC(=O)CCc2ncc(-c3ccc(F)cc3F)o2)c1` the value was -6.64% (inactive). As to `CCOCCCNc1oc(-c2ccc(S(=O)(=O)N(C)C)cc2)nc1C#N`, the “activity change, negative = inhibition” value is 11.5% (inactive). On to `Cc1ncsc1C(=O)NCc1ccc(N2CCCCCC2)nc1`, for which the Potency was 12.6 µM (active).

Regarding `CC(C)OCc1ccccc1CNC(=O)c1nccnc1N`, the “activity change, negative = inhibition” value was 27.4% (inactive).

Turning to `Brc1ccc(/C=N/Nc2nc3ccccc3c3ccccc23)cc1`, the “activity change, negative = inhibition” value was 11.2% (inactive). Consider `CC(=O)Nc1ccc(NC(=O)COC(=O)c2oc3ccccc3c2C)cc1`, for which the “activity change, negative = inhibition” value was -5.44% (inactive). `Cc1cccc(OCCn2cc(S(=O)(=O)N3CCCC3)ccc2=O)c1`: the “activity change, negative = inhibition” value was 12.5% (inactive).

Regarding `CC(C)NC(=O)CN1CCCN(C(=O)c2cc3ccccc3n2C)CC1`, the “activity change, negative = inhibition” value is -3.01% (inactive). In the case of `COC(=O)CNC(=O)c1cc2occc2n1Cc1ccccc1`, the “activity change, negative = inhibition” value is -3.45% (inactive).
